Experimental data reported in PubChem BioAssay AID1159580 (chemical genetic matrix, 2015).
Values joined by “and” are separate entries in the source; they are usually repeats but may differ in a detail not shown here. Identical values can stand only once. Hit rate of the full screen: of about 5,500 compounds, about 2,000 (36%) were called active. Inconclusive results (about 18%) are left out. Cut-off read from the data, not from the text of the source: active = normalized growth mostly below about 0.91 (no sharp cut-off); inconclusive = no clear call, values can overlap the other calls; inactive = mostly above about 0.92. The list shows a part of the results.

Experiment: chemical genetic growth profiling, strain panel (AID 1159580);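 note: tested at 20 µM; growth read once vehicle control cultures reached saturation at 30 °C; 1 = growth at the plate median or of vehicle wells; lower values mean less growth of the strain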
Details: S. cerevisiae deletion strains, growth OD

Measured: normalized growth

COc1cc(OC)c2c(=O)c(O)c(-c3ccc(OC)c(OC)c3)oc2c1
active: locus YAL021C, strain ccr4, stronger effect = lower value 0.741 | locus YAL026C, strain drs2, stronger effect = lower value 0.852 | locus YAL030W, strain snc1, stronger effect = lower value 0.904 | locus YBL061C, strain skt5, stronger effect = lower value 0.901 | locus YBR009C, strain hhf1, stronger effect = lower value 0.903 | locus YBR023C, strain chs3, stronger effect = lower value 0.827 | locus YBR229C, strain ROT2, stronger effect = lower value 0.648 | locus YBR231C, strain swc5, stronger effect = lower value 0.77 | locus YBR279W, strain paf1, stronger effect = lower value 0.913 | locus YCL029C, strain bik1, stronger effect = lower value 0.768 | locus YDL035C, strain GPR1, stronger effect = lower value 0.31 | locus YDL074C, strain BRE1, stronger effect = lower value 0.402 | locus YDL101C, strain DUN1, stronger effect = lower value 0.396 | locus YDL134C, strain PPH21, stronger effect = lower value 0.369 | locus YDL192W, strain arf1, stronger effect = lower value 0.719 | locus YDR069C, strain doa4, stronger effect = lower value 0.496 | locus YDR101C, strain arx1, stronger effect = lower value 0.811 | locus YDR162C, strain NBP2, stronger effect = lower value 0.132 | locus YDR297W, strain sur2, stronger effect = lower value 0.841 | locus YDR318W, strain mcm21, stronger effect = lower value 0.788 | locus YDR334W, strain swr1, stronger effect = lower value 0.856 | locus YDR335W, strain msn5, stronger effect = lower value 0.878 | locus YDR388W, stronger effect = lower value 0.844 | locus YDR502C, strain sam2, stronger effect = lower value 0.667 | locus YEL003W, strain gim4, stronger effect = lower value 0.876 | locus YER015W, strain faa2, stronger effect = lower value 0.82 | locus YER111C, strain swi4, stronger effect = lower value 0.835 | locus YER155C, strain BEM2, stronger effect = lower value 0.664 | locus YER167W, strain BCK2, stronger effect = lower value 0.631 | locus YFR010W, strain ubp6, stronger effect = lower value 0.852 | locus YGL173C, strain kem1, stronger effect = lower value 0.78 | locus YGL248W, strain PDE1, stronger effect = lower value 0.46 | locus YGL253W, strain hxk2, stronger effect = lower value 0.889 | locus YGR078C, strain PAC10, stronger effect = lower value 0.591 | locus YGR135W, strain pre9, stronger effect = lower value 0.689 | locus YHR027C, strain rpn1, stronger effect = lower value 0.695 | locus YHR079C, strain IRE1 (second series), stronger effect = lower value 0.77 | locus YHR094C, strain hxt1, stronger effect = lower value 0.864 | locus YHR129C, strain ARP1, stronger effect = lower value 0.589 | locus YHR142W, strain chs7, stronger effect = lower value 0.82 | locus YHR200W, strain rpn10, stronger effect = lower value 0.784 | locus YIL066C, strain RNR3, stronger effect = lower value 0.46 | locus YIL073C, strain SPO22, stronger effect = lower value 0.163 | locus YIL125W, strain kgd1, stronger effect = lower value 0.916 | locus YIR030C, strain dcg1, stronger effect = lower value 0.873 | locus YJL095W, strain BCK1 (second series), stronger effect = lower value 0.921 | locus YJL134W, strain LCB3, stronger effect = lower value 0.608 | locus YJL164C, strain tpk1, stronger effect = lower value 0.758 | locus YJL168C, strain set2, stronger effect = lower value 0.929 | locus YJL187C, strain SWE1 (second series), stronger effect = lower value 0.17 | locus YJR043C, strain POL32, stronger effect = lower value 0.238
0.264 (active) and 0.97 (inactive): locus YJL095W, strain BCK1, stronger effect = lower value
inactive: locus YBR021W, strain FUR4, stronger effect = lower value 0.922 | locus YBR171W, strain sec66, stronger effect = lower value 0.942 | locus YCL011C, strain gbp2, stronger effect = lower value 0.916 | locus YCL016C, strain dcc1, stronger effect = lower value 0.934 | locus YCL069W, strain vba3, stronger effect = lower value 0.973 | locus YCR088W, strain abp1, stronger effect = lower value 0.958 | locus YDL005C, strain med2, stronger effect = lower value 0.982 | locus YDL040C, strain nat1, stronger effect = lower value 0.978 | locus YDL185W, strain tfp1, stronger effect = lower value 0.94 | locus YDR001C, strain nth1, stronger effect = lower value 0.964 | locus YDR137W, strain rgp1, stronger effect = lower value 0.904 | locus YDR159W, strain sac3, stronger effect = lower value 0.992 | locus YDR195W, strain ref2 0.984 | locus YDR392W, strain spt3, stronger effect = lower value 0.943 | locus YEL037C, strain rad23, stronger effect = lower value 0.926 | locus YEL061C, strain CIN8 (second series), stronger effect = lower value 0.98 | locus YER016W, strain bim1, stronger effect = lower value 0.942 | locus YER110C, stronger effect = lower value 1.02 | locus YER155C, strain BEM2 (second series), stronger effect = lower value 0.936 | locus YGL078C, strain dbp3, stronger effect = lower value 0.978 | locus YGL167C, strain pmr1, stronger effect = lower value 0.938 | locus YGL227W, strain vid30, stronger effect = lower value 0.986 | locus YGL240W, strain doc1, stronger effect = lower value 0.993 | locus YGR252W, strain gcn5, stronger effect = lower value 0.85 | locus YHR013C, strain ard1, stronger effect = lower value 0.868 | locus YHR030C, strain SLT2, stronger effect = lower value 0.971 | locus YHR079C, strain IRE1, stronger effect = lower value 0.996 | locus YJL092W, strain hpr5, stronger effect = lower value 0.959 | locus YJL115W, strain asf1, stronger effect = lower value 0.973 | locus YJL129C, strain trk1, stronger effect = lower value 1.01 | locus YJL154C, strain vps35, stronger effect = lower value 0.968 | locus YJL166W, strain qcr8, stronger effect = lower value 0.934 | locus YJR066W, strain TOR1, stronger effect = lower value 0.943
